High-throughput results: PubChem BioAssay, several laboratories
This is a sample that favours compounds with a hit; in the whole collection about 4.2% have one here.
Wnt act – Wnt/beta-catenin pathway activation; Wnt/beta-catenin reporter cell assay, activator, plate reader; activation, % at 9.35 µM; actives 1.2% (n = 300,000); in the data active = activation above about 30%, passing the limit was not always enough; inconclusive = no clear call, values can overlap the other calls;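 also: 0% = neutral control wells and 100% = positive control wells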
MITF TRPM1 HTS – MITF TRPM1 promoter activation in melanoma cells; SK-MEL-5 TRPM1-promoter luciferase, 24 h; % of positive control, neutral wells = 0; actives 0.75% (n = 300,000); activation, % at 12.5 µM;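 active = mean activation of at least 80% with every replicate also reaching 80%; inconclusive = mean reaches 80% but some replicate falls short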;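 also: 0% = neutral control wells and 100% = parthenolide positive control wells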
esBAF inh – SWI/SNF esBAF complex inhibition; AID 602393; mouse ES cells, Bmi1-luciferase knock-in reporter, 24 h; 100% = twice the neutral-well signal; reporter increase, % at 12.5 µM; actives 2% (n = 350,000); in the data active = activation above about 40%; inconclusive = no clear call, values can overlap the other calls;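 also: 0% = median of the plate's neutral control wells and 100% = double that signal; a rise in the Bmi1 reporter signal indicates esBAF inhibition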
AHR act – activates the human aryl hydrocarbon receptor; P35869; AHR-responsive luciferase reporter cells, luminescence; activation, % at 5 µM; actives 2.5% (n = 320,000); in the data active = activation above about 47%;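 also: 0% = vehicle wells and 100% = reference agonist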
Target sequence (P35869 whole entry, looked up): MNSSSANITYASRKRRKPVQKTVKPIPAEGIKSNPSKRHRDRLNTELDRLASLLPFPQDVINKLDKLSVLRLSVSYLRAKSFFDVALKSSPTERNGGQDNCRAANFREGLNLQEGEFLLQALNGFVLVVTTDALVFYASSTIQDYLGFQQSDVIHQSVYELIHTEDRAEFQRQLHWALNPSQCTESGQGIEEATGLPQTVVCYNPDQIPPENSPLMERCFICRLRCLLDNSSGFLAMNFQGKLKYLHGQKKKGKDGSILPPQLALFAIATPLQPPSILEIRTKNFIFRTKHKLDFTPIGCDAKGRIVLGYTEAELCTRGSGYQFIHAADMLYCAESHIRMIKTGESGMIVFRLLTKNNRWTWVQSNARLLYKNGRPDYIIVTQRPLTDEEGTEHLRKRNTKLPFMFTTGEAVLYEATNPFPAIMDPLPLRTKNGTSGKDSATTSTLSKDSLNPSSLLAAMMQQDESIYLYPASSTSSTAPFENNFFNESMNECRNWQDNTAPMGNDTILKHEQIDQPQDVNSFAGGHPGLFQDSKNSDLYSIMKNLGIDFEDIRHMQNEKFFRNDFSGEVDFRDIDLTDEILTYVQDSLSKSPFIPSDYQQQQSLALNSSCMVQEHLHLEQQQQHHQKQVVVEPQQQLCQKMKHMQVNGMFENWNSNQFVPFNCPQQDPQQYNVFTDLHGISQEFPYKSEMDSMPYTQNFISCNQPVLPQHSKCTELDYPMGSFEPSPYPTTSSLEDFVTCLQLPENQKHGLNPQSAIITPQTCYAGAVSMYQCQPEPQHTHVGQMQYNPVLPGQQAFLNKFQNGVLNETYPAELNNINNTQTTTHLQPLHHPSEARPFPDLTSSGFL
FXN GAA850 act – activators of GAA850 frataxin (FXN) promoter; HEK293 lucGAA850 FXN promoter luciferase reporter, 24 h; percent of 10 µM SAHA response; activation, % at 6 µM; actives 0.56% (n = 360,000); AID 540364;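 active = activation above the average of all compounds screened plus 3 SD, cutoff fixed separately per campaign, cut at about 7.5% in these data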;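 also: 0% = DMSO wells and 100% = 10 µM SAHA wells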
* hit, by the source's call; ? = inconclusive; · = not tested or not shown.

SMILES	Wnt act	MITF TRPM1 HTS	esBAF inh	AHR act	FXN GAA850 act
COc1nc(Nc2ccc([N+](=O)[O-])cc2)nc(NC2CCCCC2)n1	1.4	-3.8	5.7	0.8	2.0
Cc1nc(Nc2cccc(Cl)c2)c2oc3ccccc3c2n1	2.0	-5.8	14.6	38.3	2.4
O=C(CSc1nc2ccccc2c(=O)n1CCCO)NCc1ccccc1	-14.0	9.4	0.0	-0.6	1.7
O=C(Nc1cccnc1)c1cccc([N+](=O)[O-])c1	-1.5	1.5	·	4.3	-0.4
C[C@@H]1CN([C@H](C)CO)C(=O)c2cc(NC(=O)Cc3ccccc3)ccc2O[C@@H](C)CCCCO[C@@H]1CN(C)S(=O)(=O)c1cccs1	·	·	-2.8	·	·
Nn1c(Nc2ccccc2)nc2ccccc21	·	63.9	64.5*	14.4	4.7
CNc1oc(-c2ccc(OCc3ccccc3)cc2)nc1C#N	·	75.5	68.9*	-4.0	5.3
Cn1c(=O)c2c(-c3ccccc3)n(-c3ccccc3)cc2n(C)c1=O	-1.8	·	-11.7	·	-0.6
Cc1nc(-c2ccc(NC(=O)CC(C)C)cc2)cs1	37.2*	92.1*	·	-0.2	3.9
CCNC(=O)C[C@@H]1CC[C@H]2[C@@H](COc3ccc(NC(C)=O)cc3C(=O)N2C)O1	·	·	-3.7	·	·
COc1ccc(N(CC(=O)Nc2ccc3c(c2)OCO3)S(=O)(=O)c2ccc(F)cc2)cc1	-5.2	-0.6	·	66.7*	1.3
COc1ccc(NC(=O)c2oc3ccccc3c2NC(=O)c2ccco2)c(OC)c1	-4.0	14.7	3.8	45.2	4.4
CC(C)NC(=O)c1ccc2c(=O)n(Cc3ccco3)c(=S)[nH]c2c1	·	·	-0.5	35.9	2.7
Cc1ccc(NC(=O)NC2CCCCC2)cc1Cl	·	?	85.2*	6.9	4.4
CC(=O)Nc1ccc(C2=NN(Cc3nnc(-c4ccccc4)o3)C(=O)SC2)cc1	·	1.2	5.5	76.3*	3.6
COc1ccc(CCNc2oc(-c3ccccc3OC)nc2C#N)cc1	·	-0.8	9.1	13.9	-0.3
Cc1ccc(C(=O)Cn2nnc3ccccc32)cc1	·	72.6	62.6*	0.0	2.1
CC(=O)Nc1ccc2nc(-c3cccs3)[nH]c2c1	10.7	24.7	26.3	15.4	7.2
CCc1ccc2nc(NC(=O)C3CCN(c4ncnc5sc(C)c(C)c45)CC3)sc2c1	21.5	20.3	59.5*	6.2	4.5
Cc1ccc(/C=N/N2C(=O)c3ccccc3NC2c2ccc(C)cc2)cc1 (stereo not given)	18.9	?	12.0	50.5*	6.5
Cc1ccc(OCc2cc(C(=O)N3CCN(C4CCCC4)CC3)no2)cc1C	6.1	12.0	7.9	4.9	1.6
Cc1cc(Cl)cc(C)c1OCCCCCn1ccnc1	-3.2	·	-5.6	28.1	-1.7
CCOC(=O)/C(=C/c1ccc(OC(=O)c2ccncc2)cc1)C(C)=O	45.7*	-8.8	·	3.0	-0.4
O=C(OCC(=O)N1CCCCCC1)c1cccs1	·	37.0	45.5*	1.5	4.2
Cc1cc(C(=O)COC(=O)c2ccc(F)cc2F)c(C)n1C1CC1	11.1	117.6*	40.0	0.1	-0.6
SMILES	Wnt act	MITF TRPM1 HTS	esBAF inh	AHR act	FXN GAA850 act
Cc1nn(-c2ccccc2)cc1C(=S)Nc1ccccc1	-3.2	26.6	48.7*	-10.4	2.0
c1ccc(-c2cnc(-c3ccccn3)nn2)cc1	46.0*	48.8	-15.3	9.7	0.0
COc1cc2c(cc1OC)C1=C(C#N)CCC(=NC(=O)c3ccco3)N1CC2	-1.4	-11.9	-4.5	1.8	7.1
CCOc1ccc(NC(=O)c2ccccc2O)cc1	·	82.1*	26.3	1.1	0.0
O=[N+]([O-])c1ccc(Sc2n[nH]c(-c3ccccc3)n2)nc1	12.1	·	51.1*	11.0	2.9
C[C@@H]1CN([C@H](C)CO)C(=O)c2cc(NC(=O)Nc3ccc4c(c3)OCO4)ccc2O[C@H]1CN(C)S(C)(=O)=O	·	·	-1.7	·	·
Clc1ccc(Cn2c(/C=C/c3ccco3)nc3ccccc32)cc1	34.0*	45.0	·	8.2	4.7
COc1ccc(N=C(C)C2=C(O)CSC2=O)cc1	16.1	-5.8	31.1	7.3	4.7
O=C(Nc1ccc2cccnc2c1)c1ccc(Br)cc1	4.3	19.3	28.9	49.8*	1.8
CCc1nc(NCc2cccnc2)c2oc3ccccc3c2n1	-2.5	-6.0	-8.3	64.1*	2.7
C[C@H]1CN([C@@H](C)CO)C(=O)c2ccccc2-c2ccccc2CO[C@@H]1CN(C)S(=O)(=O)c1ccc(C#N)cc1	·	·	-4.2	·	·
NS(=O)(=O)c1ccc(CCNC(=O)CSc2nc3ccsc3c(=O)n2C2CC2)cc1	-3.1	6.0	·	0.1	-0.9
Cn1cc([N+](=O)[O-])c(C(=O)NCc2cc3cc(Cl)ccc3[nH]2)n1	·	0.6	·	48.5*	0.9
C[C@H](CO)N1C[C@H](C)[C@@H](CN(C)Cc2ccncc2)Oc2ccc(NC(=O)Cc3ccccc3)cc2C1=O	·	·	0.6	·	·
N/C(=N\OC(=O)c1cccc2ccccc12)c1ccncc1	14.3	54.7	-16.6	67.2*	2.3
C=CCSc1n[nH]c(-c2ccccc2)n1	·	70.8	53.5*	14.8	2.9
CCc1nnc(NC(=O)C23CC4CC(CC(C4)C2)C3)s1	17.0	69.7	55.6*	6.6	6.3
O=[N+]([O-])c1cc(-c2nc(-c3ccncc3)no2)ccc1Cl	·	-27.5	16.2	5.9	0.7
C/C=C/c1ccc2c(c1)O[C@@H](CN(C)Cc1cccc(F)c1)[C@@H](C)CN([C@@H](C)CO)S2(=O)=O	·	·	-3.5	·	·
Cc1ccc(OCC(=O)c2ccc3c(c2)CCCC3)cc1C	6.4	96.6*	18.2	-2.9	7.1
Cc1ccc(C)n1-c1cccc(NC(=O)c2ccccc2)c1	·	-11.0	·	15.8	6.6
Cn1c(O)c(N=Nc2ccccc2)c2ccccc21	3.5	-14.3	1.0	55.2*	2.1
COc1ccc(C(=O)N2CCN(c3ccc(F)cc3)CC2)cc1S(=O)(=O)NC1CC1	24.8	40.9	49.5*	3.9	4.6
O=C(NC1CCCCC1)c1ccc2c(c1)OCCO2	21.2	75.6	16.6	12.3	1.1
COCC#Cc1cnc2c(c1)C(=O)N([C@@H](C)CO)C[C@@H](C)[C@H](CN(C)S(=O)(=O)c1ccccc1)O2	·	·	-4.6	·	·
SMILES	Wnt act	MITF TRPM1 HTS	esBAF inh	AHR act	FXN GAA850 act
C/C=C/c1ccc2c(c1)O[C@@H](CN(C)C(=O)COC)[C@H](C)CN([C@H](C)CO)S2(=O)=O	·	·	-1.1	·	·
CSCc1ccc(C(=O)NCCSc2ccc(Br)cc2)cc1	?	108.0*	47.8*	15.2	2.9
CC1(C)Cc2c(sc(NC(=O)Nc3ccccc3)c2C(N)=O)CO1	17.9	·	54.7*	32.7	5.1
CC(=O)Oc1ccc(Cl)cc1/C=C/c1ccc2ccccc2n1	·	38.7	·	70.5*	6.1
COc1ccc(C(=O)Nc2cc(C)on2)cc1[N+](=O)[O-]	-0.7	16.5	·	-0.2	0.7
O=c1c2ccccc2nc2ccccn12	5.4	38.6	·	8.7	2.7
